# Measured values reported in PubChem BioAssay AID1359 (The Scripps Research Institute Molecular Screening Center, 2008).
# About 970 (0.44%) of roughly 220,000 compounds were called active. This is one part of a sample in which actives are shown more often than they occur. Values without a mark were called inactive. Cut-off read from the data, not from the text of the source: active = activation above about 27%; inactive = the rest.
# Biological target: Neuropeptide Y receptor type 2 (Homo sapiens) (UniProt P49146)
# Experiment: NPY-Y2 potentiators or agonists, primary screen, cell-based (AID 1359);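 note: cells stimulated with NPY near EC25 plus isoproterenol at EC100; 0% = vehicle plus submaximal agonist and 100% = vehicle plus saturating agonist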
# Conditions: cells expressing NPY-Y2, potentiator/agonist read-out; at 3.6 µM; hits give high values
# Sequence of Neuropeptide Y receptor type 2 (Homo sapiens) (P49146 whole entry, looked up): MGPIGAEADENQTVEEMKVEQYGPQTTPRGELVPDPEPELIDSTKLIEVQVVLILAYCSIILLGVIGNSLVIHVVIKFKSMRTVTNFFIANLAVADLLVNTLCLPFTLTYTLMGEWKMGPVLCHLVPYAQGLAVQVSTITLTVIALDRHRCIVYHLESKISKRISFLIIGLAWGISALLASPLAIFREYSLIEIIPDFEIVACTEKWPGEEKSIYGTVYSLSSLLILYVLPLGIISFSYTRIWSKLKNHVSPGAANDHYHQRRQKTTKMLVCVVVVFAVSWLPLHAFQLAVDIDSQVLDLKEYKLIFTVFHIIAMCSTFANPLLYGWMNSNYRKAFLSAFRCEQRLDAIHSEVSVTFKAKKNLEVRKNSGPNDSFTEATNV
row,Structure (SMILES),activation
1,C#CCOCCOCCOCCNc1nc(N2CCN(C(=O)[C@H](CCC(=O)O)n3cc(C(N)CO)nn3)CC2)nc(N2CCN(C(=O)[C@H](Cc3ccc(O)cc3)n3cc(C(N)[C@H](C)CC)nn3)CC2)n1 (some centres not stated),-0.84%
2,COc1ccc2nc(Nc3nc4ccc(NC(C)=O)cc4s3)sc2c1,-3.69%
3,C/C(=N\NC(=O)C(N)=O)c1ccc2c(c1)OCCO2,-7.65%
4,CC(=O)Nc1ccccc1OC(C)C(=O)N1CCC(C)CC1 (configuration not stated),-7.73%
5,Cc1cc(C)c(NC(=O)c2oc3ccccc3c2COc2ccccc2)c(C)c1,-12.9%
6,Cc1cccc(C)c1NC(=O)C1(C)c2cccc[n+]2CC(=O)N1Cc1cccs1 (configuration not stated),-2.7%
7,O=C(Cn1cnc2ccccc2c1=O)NCC1COc2ccccc2O1 (configuration not stated),4.37%
8,Cc1ccnc(NC(=O)C(C)N2C(=O)c3ccccc3C2=O)c1 (configuration not stated),-9.95%
9,COc1ccc(C)cc1NC(=O)Nc1ccccc1SC,-22.3%
10,Cc1coc2c(O)cc3c(c12)OC1(N2CCCCC2)C(=O)NCCCC31 (configuration not stated),93% (active)
11,NC(=O)c1ccc(N2CCOCC2)nc1,-10.3%
12,C#CCOCCOCCOCCNc1nc(N2CCN(C(=O)[C@H](Cc3ccc(O)cc3)n3cc(C(N)CC(C)C)nn3)CC2)nc(N2CCN(C(=O)[C@H](CCC(=O)O)n3cc(C(N)[C@H](C)CC)nn3)CC2)n1 (some centres not stated),-9.15%
13,C1CC1Cc1noc(CN2CCN(CC3CC3)CC2)n1,-4.58%
14,CSc1ccc(NC(=O)/C=C/C(=O)O)cc1,-0.23%
15,CCSc1nnc(NC(=O)Cc2ccccc2OC)s1,-5.68%
16,O=C(CSc1ncnc2scc(-c3ccccc3)c12)NCc1ccc2c(c1)OCO2,-18.5%
17,CCOc1ccc(S(=O)(=O)N(CC(=O)NCC(F)(F)F)Cc2ccco2)cc1,-4.11%
18,CC(C)COP(=O)(c1ccc(N(C)C)cc1)C(Nc1ccccc1)c1cccnc1 (configuration not stated),4.54%
19,O=C(Nc1cccc(S(=O)(=O)Nc2ccc(Cl)cc2)c1)c1ccc2c(c1)OCCO2,35% (active)
20,COC(=O)c1ccc(CSc2nncn2N)cc1,2.75%
21,CC(=O)c1c(C)[nH]c(=S)c(C#N)c1-c1ccc(F)cc1,-13.5%
22,CSc1nnc(SCc2nc3sc(C(=O)O)c(C)c3c(=O)[nH]2)s1,1.67%
23,COc1ccc(C(=O)C2CCCN(Cc3cccn3-c3ccccn3)C2)c(C)c1 (configuration not stated),89.8% (active)
24,CCc1c(C)sc(NC(=O)c2cccs2)c1C(N)=O,18%

row,Structure (SMILES),activation
1,COc1ccc2c(c1)C(SCC(=O)NCc1ccccc1)CC(C)(C)O2 (configuration not stated),15.7%
2,O=C(Nc1cccc(-c2nc3ccccc3[nH]2)c1)c1ccc(C(=O)Nc2cccc(-c3nc4ccccc4[nH]3)c2)cc1,0.29%
3,CC(=O)OC(C(=O)NCCc1ccccc1)c1cccnc1 (configuration not stated),-16.8%
4,O=C(c1ccc(F)cc1)n1c(=S)nc2ccccn21,3.79%
5,Cc1nc2ccccc2c(C)c1C(=O)c1ccc(F)cc1,-11.5%
6,CN(Cc1ccccc1)C(=O)CCNC(=O)Cn1cnc2ccccc2c1=O,54.9% (active)
7,Cc1cc(C)cc(OCC(=O)NCc2cc(C)nc3ccccc23)c1,-3.92%
8,Cc1ccc(NS(=O)(=O)c2cccs2)cc1S(=O)(=O)N1CCCCCC1,3.99%
9,CC(C)(C)CC(C)(C)NCC(O)COCCOc1ccc(Br)cc1 (configuration not stated),-6.14%
10,COc1ccc(NS(=O)(=O)c2cc(NC(=O)CC(=O)c3ccc([N+](=O)[O-])cc3)ccc2C)cc1,-11.2%
11,O=C1c2ccccc2C(=O)c2c1cccc2N1CCN(Cc2ccccc2)CC1,48.8% (active)
12,Cc1cccc(OCC(O)CN2CCN(CCN3C(=O)c4cccc5cccc(c45)C3=O)CC2)c1C (configuration not stated),30.4%
13,Oc1ccc(/C=N/Nc2ccc(C(F)(F)F)cn2)cc1O,28.2% (active)
14,O=C(Cn1nnc(N2CCCCC2)n1)c1ccc(Cl)c(Cl)c1,19%
15,CN(C)Cc1c(O)ccc2occ(C(O)c3ccccc3)c12 (configuration not stated),92.7% (active)
16,Cc1ccccc1Nc1c(-c2ccccc2)nc2ncccn12,22.6%
17,COC(=O)c1ccc(COc2ccc(/C=N/NC(=O)C(=O)Nc3ccc(OC)cc3)cc2OC)o1,-3.63%
18,Cc1nccn1CC(=O)N/N=C/c1ccc(O)c(O)c1,-13.1%
19,CCOc1cc(/C=N/NC(=O)OC)ccc1OCCSc1ccc(Cl)cc1,3.6%
20,O=C(CCn1nnc2ccccc2c1=O)N[C@@H](Cc1c[nH]c2ccccc12)C(=O)O,13.2%
21,O=C(CN1CCN(Cc2ccccc2)CC1)NC(c1ccccc1)c1ccccc1,-14%
22,CC(=O)N(CCCN(C)C)c1nc2ccc(C)cc2s1,-1.74%
23,Nc1c(-c2cccc(Cl)c2)cnn1-c1cccc([N+](=O)[O-])c1,43.3% (active)
